# In PubChem BioAssay:
# Results filed as inconclusive are left out. The list shows a part of the results. Activity calls are given as the source filed them. Cut-off read from the data, not from the text of the source, unless noted: active = response below about 74% or above about 130%; inactive = in between.
# What was measured:
# [1] = yeast TOR pathway RPL19A-GFP modulators, primary screen, cell-based, S. cerevisiae, multiplex flow cytometry (AID 1862; in the data active = percent of DMSO control GFP below about 86%;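 note: lower values mimic rapamycin by blocking the RPL19A rise seen in DMSO cells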); details: S. cerevisiae RPL19A-GFP strain, flow cytometry fluorescence, 3 h; at 10 µM; stronger effect = lower value
# [2] = modulators of MEP2-GFP levels in yeast, primary screen, S. cerevisiae, multiplex flow cytometry (AID 1867;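 active = GFP response, as percent of the DMSO control, above the screen-wide mean plus 3 SD, about 139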;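 note: median GFP channel fluorescence of barcode-gated MEP2-GFP cells measured by flow cytometry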); details: S. cerevisiae MEP2-GFP strain, 3 h, at 10 µM, stronger effect = higher value, 100% means same as DMSO wells
# [3] = modulators of CIT2-GFP expression in yeast, primary screen, S. cerevisiae, GFP fusion, multiplex flow cytometry (AID 1870;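 active = percent response above a set limit, the screen-wide mean plus 3 SD, cut at about 130% in these data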;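 note: barcoded CIT2-GFP strain pooled with four other GFP strains with rapamycin as positive control; median GFP fluorescence per well over plate mean of DMSO wells so 100% = DMSO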); details: 3 h, at 10 µM, stronger effect = higher value
# [4] = modulators of LAP4-GFP expression in yeast, primary screen, S. cerevisiae, multiplex flow cytometry (AID 1873;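 active = GFP signal, as percent of the solvent control, above the screen mean plus 3 SD, about 149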); details: 3 h, at 10 µM, stronger effect = higher value
# [5] = modulators of AGP1-GFP expression in yeast TOR pathway, primary screen, cell-based, multiplex flow cytometry, S. cerevisiae (AID 1887;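 active = GFP signal above the screen-wide mean plus 3 SD, that is over about 124.5% of the solvent control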;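 note: AGP1-GFP fusion strain of S. cerevisiae within a five-strain barcoded multiplex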); details: 3 h, at 10 µM, stronger effect = higher value
# [6] = RPL19A-GFP modulators, yeast TOR pathway, confirmation, cell-based, S. cerevisiae, flow cytometry, cherry picks, mother/daughter gates (AID 2270;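 active = GFP response below 50% of the DMSO control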); details: S. cerevisiae RPL19A-GFP strain, 3 h, at 10 µM, stronger effect = lower value, 100 = same GFP as DMSO wells
# [7] = LAP4-GFP expression modulators in yeast, confirmation, cell-based, cherry picks, flow cytometry, mother/daughter gates (AID 2271;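 active = GFP response above 150% of the DMSO control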;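 note: ratio of sample to DMSO plate mean so 100% equals DMSO level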); details: S. cerevisiae LAP4-GFP strain, 3 h, at 10 µM, stronger effect = higher value, 100 means same as DMSO control
# [8] = modulators of MEP2-GFP levels in yeast, confirmation, S. cerevisiae, flow cytometry GFP, cherry picks (AID 2272;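 active = GFP response above 150% of the DMSO control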;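 note: ratio of well signal to plate DMSO mean so 100% equals DMSO level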); details: S. cerevisiae MEP2-GFP strain, 3 h, at 10 µM, stronger effect = higher value
# [9] = modulators of CIT2-GFP expression in yeast, confirmation, S. cerevisiae, GFP fusion, cherry picks, mother/daughter gates (AID 2274;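 active = GFP response above 150% of the DMSO level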); details: S. cerevisiae CIT2-GFP strain, flow cytometry, 3 h, at 10 µM, stronger effect = higher value
# [10] = inhibitors of CD8+ T cell-vesicle binding, pilot screen, LFA-1/ICAM-1 modulator project, MLPCN validation set, flow cytometry (AID 2523;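 active = response below a set limit, under 55% cells CD8-positive and vesicle-bound, and CD8 cells' 90th-percentile brightness under 279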;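 for vesicle binding response: mean PE anti-B7-1 fluorescence of CD8+ cells relative to row control; 100% = QL9-loaded vesicles with DMSO vehicle in the same plate row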); details: 2C mouse CD8+ T cells, at 7 µM, stronger effect = lower value; double positive events: measured here: CD8+/vesicle+ event percentage
# [11] = disruption of biotin probe capture by avidin, counter-screen for RGS protein interaction modulators, biochemical, flow cytometry, bead-based (AID 1783;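 active = inhibition above 50%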;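 note: median green fluorescence of gated singlet beads compared with DMSO control wells; 0% = DMSO wells and 100% = complete loss of bead fluorescence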); details: streptavidin beads, fluorescein-biotin binding; at 10 µM, stronger effect = higher value
# [12] = target: Guanine nucleotide-binding protein G(o) subunit alpha (Homo sapiens) (UniProt P09471); assay: RGS8-Galphao binding modulators, confirmation, biochemical, multiplexed bead flow cytometry, single concentration (AID 1836; in the data active = binding response below about 72% or above about 130%; inactive = in between;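 note: Galphao activated as GDP AlF4 complex before binding bead RGS8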); details: bead-based flow cytometry RGS8-Galphao binding, fluorescence; at 10 µM; actives lie on both sides
# Chain of Guanine nucleotide-binding protein G(o) subunit alpha (Homo sapiens) (P09471 whole entry, looked up): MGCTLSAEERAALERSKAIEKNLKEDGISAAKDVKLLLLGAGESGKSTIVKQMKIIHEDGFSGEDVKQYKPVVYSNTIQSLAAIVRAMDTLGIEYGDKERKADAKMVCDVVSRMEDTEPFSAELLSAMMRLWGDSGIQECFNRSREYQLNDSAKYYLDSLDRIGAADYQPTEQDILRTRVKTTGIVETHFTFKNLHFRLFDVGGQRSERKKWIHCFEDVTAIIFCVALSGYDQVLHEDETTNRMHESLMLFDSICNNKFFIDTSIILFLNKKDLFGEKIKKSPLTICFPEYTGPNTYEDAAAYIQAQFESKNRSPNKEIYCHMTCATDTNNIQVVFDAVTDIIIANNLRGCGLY
# [13] = target: Guanine nucleotide-binding protein G(o) subunit alpha (Homo sapiens) (UniProt P09471); assay: RGS7-Galphao binding modulators, confirmation, biochemical, multiplexed bead flow cytometry, single concentration (AID 1837; in the data active = response below about 75% or above about 130%; inactive = in between;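 note: fluorescent Galphao activated with GDP and aluminum fluoride binding bead-coupled RGS7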); details: bead-based flow cytometry RGS7-Galphao binding; at 10 µM; actives lie on both sides
# [14] = target: Regulator of G-protein signaling 16 (Homo sapiens) + Guanine nucleotide-binding protein G(o) subunit alpha (Homo sapiens) (UniProt O15492+P09471); assay: modulators of RGS16-Galphao protein binding, confirmation, biochemical, single concentration, multiplexed bead flow cytometry (AID 1838); details: bead-based flow cytometry, at 10 µM, actives lie on both sides;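 note: Galphao activated as the GDP aluminium fluoride complex binding bead-coupled RGS16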
# Chain of Regulator of G-protein signaling 16 (Homo sapiens) + Guanine nucleotide-binding protein G(o) subunit alpha (Homo sapiens) (O15492 whole entry, looked up): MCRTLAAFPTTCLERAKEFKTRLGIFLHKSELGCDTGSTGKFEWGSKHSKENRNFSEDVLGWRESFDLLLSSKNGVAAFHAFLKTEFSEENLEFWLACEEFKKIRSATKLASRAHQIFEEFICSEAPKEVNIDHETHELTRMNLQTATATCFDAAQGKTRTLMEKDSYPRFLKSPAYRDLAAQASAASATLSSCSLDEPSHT
# Chain of Regulator of G-protein signaling 16 (Homo sapiens) + Guanine nucleotide-binding protein G(o) subunit alpha (Homo sapiens) (P09471 whole entry, looked up): as the sequence (P09471 whole entry, looked up) above
# [15] = target: Guanine nucleotide-binding protein G(o) subunit alpha (Homo sapiens) (UniProt P09471); assay: modulators of RGS4-Galphao protein binding, confirmation, biochemical, single concentration, multiplexed bead flow cytometry (AID 1840; in the data active = binding response below about 74% or above about 130%; inactive = in between); details: at 10 µM, actives lie on both sides
# [16] = target: Guanine nucleotide-binding protein G(o) subunit alpha (Homo sapiens) + Regulator of G-protein signaling 19 (Homo sapiens) (UniProt P09471+P49795); assay: regulators of RGS19-Galphao binding, confirmation, biochemical, single point, multiplexed bead flow cytometry (AID 1841; in the data active = response below about 50% or above about 160%; inactive = in between;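 note: 100% = no compound control and 0% = blank background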); details: bead-based flow cytometry RGS19-Galphao binding; at 10 µM; actives lie on both sides
# Chain of Guanine nucleotide-binding protein G(o) subunit alpha (Homo sapiens) + Regulator of G-protein signaling 19 (Homo sapiens) (P09471 whole entry, looked up): as above
# Chain of Guanine nucleotide-binding protein G(o) subunit alpha (Homo sapiens) + Regulator of G-protein signaling 19 (Homo sapiens) (P49795 whole entry, looked up): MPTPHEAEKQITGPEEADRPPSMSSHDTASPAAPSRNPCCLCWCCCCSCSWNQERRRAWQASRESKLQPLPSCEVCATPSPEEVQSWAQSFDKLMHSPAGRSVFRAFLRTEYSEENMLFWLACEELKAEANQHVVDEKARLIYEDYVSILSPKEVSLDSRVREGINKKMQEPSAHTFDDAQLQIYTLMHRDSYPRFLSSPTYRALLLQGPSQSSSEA
# [17] = target: Regulator of G-protein signaling 16 (Homo sapiens) (UniProt O15492); assay: modulators of RGS–Galpha-o binding, primary screen, biochemical, multiplexed beads, flow cytometry, RGS4/7/8/16/19 (AID 1504); details: multiplexed bead flow cytometry, measured here: RGS16 interaction, at 10 µM;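 note: fluorescently labeled Galpha-o bound to GDP with aluminium fluoride binding biotinylated RGS beads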
# [18] = target: Regulator of G-protein signaling 19 (Homo sapiens) (UniProt P49795); assay: as above; details: multiplexed bead flow cytometry, measured here: RGS19 interaction, at 10 µM
# [19] = target: Regulator of G-protein signaling 7 (Homo sapiens) (UniProt P49802); assay: as above; details: multiplexed bead flow cytometry, measured here: RGS7 interaction, at 10 µM
# [20] = target: Regulator of G-protein signaling 8 (Homo sapiens) (UniProt P57771); assay: as above; details: multiplexed bead flow cytometry, measured here: RGS8 interaction, at 10 µM
# [21] = measured here: daughter cell gate
# [22] = measured here: mother cell gate
# [23] = measured here: daughter cell gate response
# [24] = measured here: mother cell gate response
smiles,measurement,setting,value
O=C(NCCN1CCN(c2ccccc2)CC1)c1cccc(Br)c1,percent of DMSO control GFP,[1],91.3% (inactive)
same,GFP response vs DMSO,[2],158% (active)
same,percent response of DMSO control,[3],107% (inactive)
same,GFP response vs DMSO,[4],88.6% (inactive)
same,"GFP response, % of DMSO",[5],91.5% (inactive)
same,GFP response vs DMSO,[6],97% (inactive)
same,GFP response vs DMSO,[6]; [21],98%
same,GFP response vs DMSO,[6]; [22],97.4%
same,GFP response relative to DMSO,[7],97.7% (inactive)
same,GFP response relative to DMSO,[7]; [23],101%
same,GFP response relative to DMSO,[7]; [24],96.5%
same,GFP response vs DMSO,[8],102% (inactive)
same,"GFP response, % of DMSO",[9],102% (inactive)
same,"GFP response, % of DMSO",[9]; [21],100%
same,"GFP response, % of DMSO",[9]; [22],101%
same,double positive events,[10],41.8%
same,vesicle binding response,[10],59.1% (active)
CCCOc1ccc(Cc2c(Cl)nc(SC)nc2NC)cc1,inhibition,[11],-0.2% (inactive)
same,binding response (% of control),[12],102% (inactive)
same,response (percent of control binding),[13],94.9% (inactive)
same,response (% of control binding),[14],99.9% (inactive)
same,binding response (% of control),[15],101% (inactive)
same,response (percent of control binding),[16],67.1% (inactive)
COc1ccccc1CCNC(=O)CSc1nnc2ccc(-c3cccnc3)nn12,inhibition,[11],-0.7% (inactive)
same,binding response (% of control),[12],100% (inactive)
same,response (percent of control binding),[13],103% (inactive)
same,response (% of control binding),[14],101% (inactive)
same,binding response (% of control),[15],101% (inactive)
same,response (percent of control binding),[16],107% (inactive)
COc1ccccc1NC(=O)CCCc1c[nH]c2ccccc12,RGS16–Galpha-o binding response,[17],109%
same,RGS19–Galpha-o binding response,[18],78.4%
same,RGS7–Galpha-o binding response,[19],312%
same,RGS8–Galpha-o binding response,[20],85%
same,inhibition,[11],2.9% (inactive)
same,binding response (% of control),[12],95.7% (inactive)
same,response (percent of control binding),[13],89.4% (inactive)
same,response (% of control binding),[14],97.2% (inactive)
same,binding response (% of control),[15],92.5% (inactive)
same,response (percent of control binding),[16],92.9% (inactive)
Cc1ccc(S(=O)(=O)NCC(=O)OCC(=O)N2CCc3ccccc32)cc1,RGS16–Galpha-o binding response,[17],604%
same,RGS19–Galpha-o binding response,[18],93.8%
same,RGS7–Galpha-o binding response,[19],139%
same,RGS8–Galpha-o binding response,[20],117%
same,inhibition,[11],-1.7% (inactive)
same,binding response (% of control),[12],102% (inactive)
same,response (percent of control binding),[13],99.5% (inactive)
same,response (% of control binding),[14],98.9% (inactive)
same,binding response (% of control),[15],99.7% (inactive)
same,response (percent of control binding),[16],97.4% (inactive)
COc1ccc(CCNC(=O)c2cc3sccc3n2C)cc1OC,inhibition,[11],0.7% (inactive)
same,binding response (% of control),[12],103% (inactive)
same,response (percent of control binding),[13],106% (inactive)
same,response (% of control binding),[14],103% (inactive)
same,binding response (% of control),[15],102% (inactive)
same,response (percent of control binding),[16],114% (inactive)
COc1ccc(-c2[nH]ncc2CN(CCO)Cc2cccs2)c(F)c1,percent of DMSO control GFP,[1],102% (inactive)
same,GFP response vs DMSO,[2],105% (inactive)
same,percent response of DMSO control,[3],104% (inactive)
same,GFP response vs DMSO,[4],99.1% (inactive)
same,"GFP response, % of DMSO",[5],105% (inactive)
same,GFP response vs DMSO,[6],96.8% (inactive)
same,GFP response vs DMSO,[6]; [21],97.4%
same,GFP response vs DMSO,[6]; [22],98.4%
same,GFP response relative to DMSO,[7],94.1% (inactive)
same,GFP response relative to DMSO,[7]; [23],94.4%
same,GFP response relative to DMSO,[7]; [24],94%
same,GFP response vs DMSO,[8],100% (inactive)
same,"GFP response, % of DMSO",[9],99.7% (inactive)
same,"GFP response, % of DMSO",[9]; [21],103%
same,"GFP response, % of DMSO",[9]; [22],99.7%
same,double positive events,[10],62.7%
same,vesicle binding response,[10],142% (inactive)
CC(=O)Nc1ccc(S(=O)(=O)c2ccc(N)cc2)cc1,percent of DMSO control GFP,[1],97.9% (inactive)
same,GFP response vs DMSO,[2],126% (inactive)
same,percent response of DMSO control,[3],136% (active)
same,GFP response vs DMSO,[4],77.6% (inactive)
same,"GFP response, % of DMSO",[5],85.4% (inactive)
same,GFP response vs DMSO,[6],103% (inactive)
same,GFP response vs DMSO,[6]; [21],101%
same,GFP response vs DMSO,[6]; [22],104%
same,GFP response relative to DMSO,[7],105% (inactive)
same,GFP response relative to DMSO,[7]; [23],103%
same,GFP response relative to DMSO,[7]; [24],106%
same,GFP response vs DMSO,[8],102% (inactive)
same,"GFP response, % of DMSO",[9],102% (inactive)
same,"GFP response, % of DMSO",[9]; [21],101%
same,"GFP response, % of DMSO",[9]; [22],102%
same,double positive events,[10],62.6%
same,vesicle binding response,[10],203% (inactive)
C=CCn1c(=NC(=O)c2cccs2)sc2cc(NC(C)=O)ccc21,RGS16–Galpha-o binding response,[17],152%
same,RGS19–Galpha-o binding response,[18],58.7%
same,RGS7–Galpha-o binding response,[19],152%
same,RGS8–Galpha-o binding response,[20],136%
same,inhibition,[11],-1.6% (inactive)
same,binding response (% of control),[12],103% (inactive)
same,response (percent of control binding),[13],107% (inactive)
same,response (% of control binding),[14],103% (inactive)
same,binding response (% of control),[15],102% (inactive)
same,response (percent of control binding),[16],109% (inactive)
